From PubChem
CCT modulator = changes cytosolic chaperonin activity. purified chaperonin ATPase assay, HTRF ADP detection, 30 min. activity change, % (no concentration beside the values), hits read low. 0.3% of 360,000 active. AID 651819; in the data active = activity change below about -30%; note: % is set by controls: 0 for no effect and ±100 for the full control effect
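We incubate TRiC, 40 or 20 nM final, with library compounds at 76 uM and 10 uM ATP for 30 min at 37 °C. ADP formed is detected with Transcreener HTRF reagents after 30 min at room temperature.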
Mm-Cpn inhibitor = inhibitors of Methanococcus maripaludis chaperonin TRiC (MmCpn) | purified Mm-Cpn ATPase, ADP Transcreener TR-FRET | Potency, µM (highest dose often 76.9 µM), inactives show top-dose activity, negative = inhibition, actives largely listed as inhibitors | 0.031% of 330,000 active; note: potency is the fitted concentration of half-maximal effect; % is set by controls: 0 for no effect and ±100 for the full control effect; nearly all actives have a fitted effect of over 80% in size
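25 nM Mm-CPN + cpd, 10 min 37°C; + 10 uM ATP, 30 min 37°C; buffer 30 mM Tris pH 7.4, 100 mM KCl, 5 mM MgCl2, 1 mM DTT; Transcreener ADP HTRF detection 30 min RT.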
aSyn yeast inh = rescues yeast growth from alpha-synuclein toxicity; Yeast expressing alpha-synuclein, growth rescue, BacTiter-Glo, 24 h; Potency, µM (titrated, usually from 46.1 µM), without a hit: at the top dose growth rescue (activation), most hits filed as activators; 0.14% of 370,000 active; AID 652106; note: potency is the fitted concentration of half-maximal effect; % of control where 0% means no effect; nearly all actives have a fitted effect of over 65% in size
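Rescue of yeast growth: cells expressing toxic alpha-synuclein, induced in galactose at OD600 0.02, incubated with compound 24 h at 30 C. ATP luminescence quantified growth; inhibitors of toxicity appear as activators.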
FUS suppressor = rescues growth of FUS-expressing yeast | S. cerevisiae FUS-expressing, growth rescue, OD600, 24 h | Potency, µM (doses to about 76.6 µM), actives largely listed as activators | 0.24% of 390,000 active;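 note: potency is the fitted concentration of half-maximal effect; plate controls were DMSO vehicle for no effect and reference control for full effect; nearly all actives have a fitted effect of over 55% in size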
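Cultures pregrown in 2.5% raffinose medium are shifted to minimal medium containing 2% galactose to express toxic FUS. Compounds are tested at several concentrations. After 24hr at 30C, growth is quantified at 600 nm absorbance.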
TDP-43 yeast inh = TDP-43 toxicity inhibition in yeast; TDP-43 expressing yeast growth rescue, BacTiter-Glo, 24 h; Potency, µM (doses to about 46.1 µM), for the others: at the top dose growth rescue (activation), usual class: activators; 1.8% of 410,000 active; note: potency is the fitted concentration of half-maximal effect; % of control where 0% means no effect; nearly all actives have a fitted effect of over 50% in size
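Cell-based yeast growth screen: TDP-43 expression induced in galactose, inoculum OD600=0.02 after raffinose pregrowth to mid-log. Read-out BacTiter-Glo luminescence at 24 hr, 30 deg C; inhibition of toxicity seen as signal increase.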
Abeta rescue = compounds reversing amyloid beta toxicity in yeast; yeast expressing A-beta42, growth rescue, OD600, 48 h; response scale: 0% DMSO, 100% iron-clioquinol control; Potency, µM (titrated, usually from 46.1 µM), actives largely listed as activators; 0.063% of 410,000 active; AID 1347071; note: potency is the fitted concentration of half-maximal effect; nearly all actives have a fitted effect of over 55% in size
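Growth rescue measured by 600 nm absorbance after 48 h yeast culture at 30 C with compound. Values normalized between DMSO and an equimolar ferric chloride plus clioquinol control.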
Starred values were filed as active, the others as inactive; i = inactive; u = inconclusive; x = no result given; [ ] = dose if it differs, or a comment. An excerpt weighted towards active compounds, which were near 2.3% of everything screened. Unless noted, calls come from the whole dose curve; as a rule, active = well fitted curve in the direction sought with a large enough effect; inconclusive = small, poorly fitted or top-dose-only effect, or another doubt; inactive = no such curve, though single readings can be large; an effect the other way counts as inactive or inconclusive.

SMILES	CCT modulator	Mm-Cpn inhibitor	aSyn yeast inh	FUS suppressor	TDP-43 yeast inh	Abeta rescue
O=C(NCCc1csc(-c2ccc(C(F)(F)F)cc2)n1)c1ccc(F)c(F)c1	x	x	-4.2%	u	25.1µM*	i
O=C(Cc1ccc(F)cc1)NCCc1csc(-c2cccc(F)c2)n1	x	x	x	i	11.2µM*	i
COC(=O)[C@@]12CCCCC3=C1N(CCC3)C(=O)[C@H]2CC(=O)NCCC(C)C	x	x	x	i	x	x
CN1CCc2nc3sc(C(=O)Nc4cccc(C#N)c4)c(N)c3cc2C1	x	x	x	u	17.8µM*	i
CCOC(=O)C(=O)Cc1nc(OCc2ccccc2)cc(OCc2ccccc2)n1	-39.1*	x	-1.6%	i	-6.5%	i
Cc1ccc(F)cc1C(=O)N1CCCC(c2nc(-c3cccs3)no2)C1 (configuration not stated)	x	x	x	i	x	x
CCN(C(=O)Cn1nc2c3cc(F)ccc3n(Cc3cccc(C)c3)cc-2c1=O)c1cccc(C)c1	x	x	x	i	2.9%	i
COc1cccc2ccc(CC(O)(c3ccccc3)c3ccccc3)nc12	-51.6*	x	-4.0%	i	19.0%	i
Cc1ccc(-c2csc(N3C(=N)SCC3=O)n2)cc1	-1.2	-2.3%	-5.9%	i	-14.9%	i
CCn1c(-c2cc(-c3ccc(OC(C)C)cc3)nc3ccccc23)n[nH]c1=S	0.9	-6.2%	-3.6%	35.5µM*	u	i
Cc1cccc(OCC(=O)Nc2ccc(N3CCCC3)cc2)c1C	-1.5	-0.7%	29.2%	25.1µM*	0.8%	i
O=S(=O)(c1ccc(Cl)c(Cl)c1)c1snnc1-c1ccccc1	-1.4	-0.3%	-18.6%	i	12.6µM*	i
COc1ccc(C(=O)COC(=O)c2cc([N+](=O)[O-])ccc2N2CCOCC2)c(OC)c1	0.3	-3.0%	0.0%	x	u	i
COc1ccc2cc(C3(C)NC(=O)N(CC(=O)NCC(F)(F)F)C3=O)ccc2c1 (configuration not stated)	-33.3*	0.9%	-1.8%	i	-3.0%	i
CCOc1ccc(NC(=O)c2cnn3c2NC(c2ccccc2)=CC3c2cccc(OC)c2OC)cc1 (configuration not stated)	x	x	x	22.4µM*	26.7%[9.22 µM]	i
CCOC(=O)c1c(C)nc(C)c(C(=O)OCC)c1-c1cccnc1	1.6	0.2%	7.1%	i	19.8%	i
COc1cc2c(cc1OC)CN(C(=O)c1ccc(Br)o1)CC2	-0.9	0.7%	4.7%	i	15.8µM*	i
Clc1ccc(C2Nc3cccc4cccc(c34)N2)cc1	-55.5*	0.7%	0.4%	i	u	i
CCCn1ccc2c(OCC(=O)Nc3ccc(NC(C)=O)cc3)cccc2c1=O	-1.8	-1.4%	-6.3%	i	-3.5%	i
CC1C(=O)N(Cc2cn(CCC3OCCO3)nn2)CCS(=O)(=O)N1Cc1ccc(-c2ccc(Cl)cc2)cc1 (configuration not stated)	1.3	x	1.0%	u	28.2µM*	i
O=C(CSc1nc2ccccc2nc1N1CCOCC1)NCc1ccc(Cl)cc1Cl	x	x	x	i	x	x
CN(C)c1ccc(/C=C\C=C/c2ccnc3ccccc23)cc1	x	x	-65.8%	x	x	x
O=C(CSc1nnnn1Cc1ccccc1)N1CCN(c2ccccc2)CC1	-37.4*	-1.2%	9.3%	i	27.6%	i
CCOc1cccc2sc(N3CCN(C(=O)c4ccco4)CC3)nc12	x	x	x	i	u	i
COc1cccc(C(NC(C)=O)c2nc(-c3cccs3)cs2)c1 (configuration not stated)	0.9	x	6.0%	i	u	i
SMILES	CCT modulator	Mm-Cpn inhibitor	aSyn yeast inh	FUS suppressor	TDP-43 yeast inh	Abeta rescue
Cc1cc(O)c(C(=O)c2cnc3c(c2)COc2ccccc2-3)cc1Cl	x	x	x	i	20.4%	i
CCCOc1ccc(F)cc1-c1cc(C(=O)Nc2ccc(OC)cc2C)[nH]n1	-0.1	x	-9.4%	i	25.1µM*	i
COc1cccc(CNC(=O)c2cc3c(=O)n(C)c4ccccc4c3n2C)c1	x	x	x	i	-6.7%	i
O=C(Nc1ccc(F)c(Cl)c1)c1cc(C2CCCN(C(=O)c3cccs3)C2)on1 (configuration not stated)	-0.2	x	-0.5%	i	22.4µM*	i
CN(C)S(=O)(=O)Oc1cccc(C(=O)Nc2ccccc2Cl)c1	-0.5	-2.5%	2.3%	i	14.1µM*	i
OC(CN1CCN(c2cccc(Cl)c2)CC1)C(c1ccccc1)c1ccccc1 (configuration not stated)	-44.0*	2.3%	1.0%	i	3.9%	i
CCNc1nc(-c2sc(NC(=O)C(C)(C)C)nc2C)c(-n2cc(-c3ccccc3)nn2)s1	1.3	x	0.9%	i	28.2µM*	i
O=C(Nc1nc2c(s1)CCCC2)c1cccc(S(=O)(=O)N2CCCc3ccccc32)c1	1.7	u	20.1%	x	-9.1%	i
COCCN=c1scc(-c2cccs2)n1/N=C/c1ccc(O)c(O)c1O	-1.6	-0.4%	-10.0%	i	u	i
CCOc1ccccc1CNc1ncnc2c1nc1n2CCCC1	x	x	x	i	7.9%	i
CCOc1ccc(CCNC(=O)c2ccc(Oc3ccccc3)cc2)cc1OCC	x	x	x	i	x	x
CC1CN(C(=O)Nc2ccc3snnc3c2)c2ccccc21 (configuration not stated)	-1.5	-1.1%	1.1%	i	15.8µM*	i
COC(=O)c1ccc(-n2nnc(-c3nc(-c4ccc5c(c4)OCO5)no3)c2C)cc1	x	x	x	i	23.5%	i
CC(C)Cc1nc(N2CCN(C(=O)c3ccccc3)CC2)c(C#N)c2c1CCC2	-2.2	-8.0%	2.7%	u	25.1µM*	i
O=C1c2ccccc2C2N1CCCN2C(=O)c1sc2ccccc2c1Cl (configuration not stated)	-0.1	x	12.4%	i	17.8µM*	i
CCOc1ccc(C(=O)Nc2ccccc2CC)cc1[N+](=O)[O-]	-3.1	0.2%	-1.7%	i	28.2µM*	u
CO/N=C/c1ccc(Sc2ccccc2N)c([N+](=O)[O-])c1	-0.4	-1.2%	6.6%	i	20µM*	u
COc1cc(CNc2ncnc3c2ncn3[C@H]2CN(Cc3ccc(-c4ccccc4)cc3)C[C@@H](CO)O2)cc(OC)c1OC	-0.7	x	-2.6%	u	9.0%	i
CCOC(=O)/C=C/c1cnn(-c2ccccc2)c1	1.7	3.1%	0.0%	x	13.3%	i
COCCN1CC(=O)N(c2cccc(C)c2C)C(c2ccc(Cl)cc2)C1=O (configuration not stated)	2.1	0.6%	5.0%	i	6.9%	i
CCSc1ccc(-c2cc(NC=O)c3ncc(-c4cccc(C(=O)N(C)C)c4)n3c2)cc1	0.2	x	6.1%	25.1µM*	5.1%	i
Cc1ccc(-c2nc3scc(CCNC(=O)c4cccc(Br)c4)n3n2)cc1	x	x	x	i	11.2µM*	i
COc1ccc(CCn2c(C)nc3ccccc3c2=O)cc1OC	-1.5	0.0%	-2.3%	i	29.9%	i
CN=c1scc(-c2ccc(OC)cc2)n1/N=C(\C)c1cccnc1	2.9	-0.9%	-11.1%	i	14.1µM*	i
CC(=O)/C=C1\C(=O)N(C)c2ccccc21	x	x	0.0%	x	x	x
CCCn1nc(C(=O)NNC(=O)CCCOc2ccc(OC)cc2)c2ccccc2c1=O	-76.4*	0.3%	2.0%	i	13.6%	i
